Six molecules from PubChem BioAssay (EPA / NIEHS) can be followed below.

Where “and” joins values, the source holds several entries; their conditions need not be identical. Identical values can stand only once. Records with an inconclusive call do not appear. Where a structure was tested more than once in an assay, its records may differ in their call. Calls of active or inactive are those of the source. Rule for the calls, unless noted: active = hit-call score of the fitted dose curve at least 0.9, where 1 is the maximum; inactive = score below 0.9.

Read-out in experiment [1]: Secreted IgG (sIgG), gene 3500
The experiment is described as follows: BSK_BT_sIgG: BioMAP Diversity Plus: BT Assay for Secreted IgG (sIgG) Biomarker Activity (AID 2284226). Particulars: primary human B cells with PBMC. The method, boiled down: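 Human B cell plus PBMC co-culture; secreted IgG measured by ELISA 24 h after chemical dosing. Response fitted in positive direction relative to DMSO baseline.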

The nature of experiment [2]: BSK_BT_Bcell_Proliferation: Viability Assessment in the BioMAP Diversity Plus: BT Assay for B cell Proliferation (AID 2284227). The conditions noted are these: primary human B cells with PBMC. The method, boiled down: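 Human B cell/PBMC co-culture; test chemical added; 72 h; TCA fix (10%), 0.1% SRB stain, A560 for total protein as a proliferation read-out; positive-direction fit vs DMSO baseline.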

Read-out in experiment [3]: Interleukin 6 (IL6), IL6 (gene 3569)
Description: BSK_BT_xIL6: BioMAP Diversity Plus: BT Assay for Interleukin 6 (IL6) Biomarker Activity (AID 2284228). The conditions noted are these: primary human B cells with PBMC. The method, boiled down: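 Readout: secreted IL-6 via Luminex xMAP multiplex, 24 h post-dosing. System: primary human B cells co-cultured with PBMC. Signal change scored relative to DMSO vehicle, positive fitting direction.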

Read-out in experiment [4]: Interleukin 17A (IL17A), IL17A (gene 3605)
The experiment is described as follows: BSK_BT_xIL17A: BioMAP Diversity Plus: BT Assay for Interleukin 17A (IL17A) Biomarker Activity (AID 2284229). The conditions noted are these: primary human B cells with PBMC. The method, boiled down:
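Luminex xMAP readout of secreted IL-17A; human B cell + PBMC co-culture; 24 h post-dose; positive-direction fit vs DMSO negative control.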

Read-out in experiment [5]: Tumor necrosis factor (Homo sapiens) (UniProt P01375)
The experiment is described as follows: BSK_BT_xTNFa: BioMAP Diversity Plus: BT Assay for Tumor necrosis factor alpha (TNF-alpha) Biomarker Activity (AID 2284230). Particulars: primary human B cells with PBMC. The method, boiled down: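 Read-out: Luminex xMAP quantitation of secreted TNF-alpha from a B cell/PBMC co-culture 24 h after compound addition. Signal analysed relative to DMSO vehicle, positive fitting direction.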

Read-out in experiment [6]: Vascular cell adhesion molecule 1 (VCAM1), VCAM1 (gene 7412)
The experiment is described as follows: BSK_MyoF_VCAM1: BioMAP Diversity Plus: MyoF Assay for Vascular cell adhesion molecule 1 (VCAM1) Biomarker Activity (AID 2284231). The conditions noted are these: primary human lung fibroblasts. The method, boiled down: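 MyoF system, lung fibroblasts; 24 h post-dose; VCAM-1 by ELISA; gain-of-signal fit vs DMSO baseline.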

A short description of experiment [7]: UKN4_HCS_LUHMES_cell_viability: Viability Assessment in the University of Konstanz (UKN) Leist Lab Neurite Outgrowth Assay in human LUHMES cells (UKN4) (AID 2284232). Put shortly:
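LUHMES precursors differentiated 2 days, replated at 30000 cells/well without cAMP/GDNF, then compound-treated 24 h. Viability from Hoechst H-33342 and calcein-AM live staining (30 min) by high-content fluorescence imaging; bidirectional fit versus DMSO.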

Experiment [8] can be described thus: CCTE_Mundy_HCI_Cortical_NOG_NeuronCount: CCTE's Neurite Outgrowth Assay in rat cortical cells for Neuron Count, Mundy Lab (AID 2284236; active = hit-call score of the fitted dose curve at least 0.9, where 1 is the maximum;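 note: neurons counted by imaging betaIII-tubulin and Hoechst stained cortical cells; cells exposed to compound for about 48 hours before fixation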). Put shortly: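 Read-out: neuron number by high-content imaging of betaIII-tubulin (Alexa Fluor-488) and Hoechst-labelled rat primary cortical cells.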
Experiment [9] is described as follows: CCTE_Mundy_HCI_Cortical_NOG_BPCount: CCTE's Neurite Outgrowth Assay in rat cortical cells for Branch Point Count, Mundy Lab (AID 2284237).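 For AC50: branch points counted about two days after chemical exposure.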 Put shortly: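 Measured 50.33 h after dosing, this morphology endpoint uses rat primary cortical cultures labelled for betaIII-tubulin. Branch points are quantified by high-content imaging, with DMSO as negative control and baseline.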

Read-out in experiment [10]: Collagen I, COL1A1 (gene 1277)
The experiment is described as follows: BSK_MyoF_CollagenI: BioMAP Diversity Plus: MyoF Assay for Collagen I Biomarker Activity (AID 2284238). The conditions noted are these: primary human lung fibroblasts. The method, boiled down:
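ELISA readout of Collagen I after 24 h chemical treatment of primary human lung fibroblast cultures; gain of signal scored relative to DMSO vehicle baseline.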

Read-out in experiment [11]: Collagen III, COL3A1 (gene 1281)
The experiment is described as follows: BSK_MyoF_CollagenIII: BioMAP Diversity Plus: MyoF Assay for Collagen III Biomarker Activity (AID 2284239). The conditions noted are these: primary human lung fibroblasts. The method, boiled down:
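Lung fibroblast culture; 24 h compound exposure; collagen III by ELISA; gain-of-signal fit vs DMSO baseline.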

Experiment [12] in a line: CCTE_Mundy_HCI_hNP1_Casp3_7: CCTE's Caspase-Glo 3/7 Assay in human neuroprogenitor cells for Apoptosis, Mundy Lab (AID 2284240). Put shortly: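 Apoptosis is scored by activated caspase-3/7 luminescence in WA09-derived neural progenitor cells, measured 26.5 h after chemical dosing. Values represent gain of signal relative to DMSO vehicle.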
The nature of experiment [13]: CCTE_Mundy_HCI_Cortical_Synap_Neur_Matur_NeuronCount: CCTE's Synaptogenesis and Neurite Maturation Assay in rat cortical cells for Neuron Count, Mundy Lab (AID 2284242; active = hit-call score of the fitted dose curve at least 0.9, where 1 is the maximum;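 for AC50: hits reduce neuron count versus DMSO baseline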). Put shortly: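 Rat primary cortical cells, AraC added at DIV 5, dosed with media change from DIV 7 to DIV 12. Fixed, Hoechst-stained and immunolabelled for MAP2 and synaptophysin; neuron number counted by high-content imaging, loss fitted versus DMSO.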

Read-out in experiment [14]: Interleukin 17F (IL17F), IL17F (gene 112744)
Description: BSK_BT_xIL17F: BioMAP Diversity Plus: BT Assay for Interleukin 17F (IL17F) Biomarker Activity (AID 2284243). Particulars: primary human B cells with PBMC. Put shortly:
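Secreted IL-17F, read on LumineX xMAP beads, was taken as the endpoint. Cultures combined human B cells and peripheral blood mononuclear cells, sampled 24 hours after dosing, with DMSO serving as negative control.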

Read-out in experiment [15]: Actin alpha 1 (ACTA1), ACTA1 (gene 58)
The experiment is described as follows: BSK_MyoF_ACTA1: BioMAP Diversity Plus: MyoF Assay for Actin alpha 1 (ACTA1) Biomarker Activity (AID 2284244). The conditions noted are these: primary human lung fibroblasts. Put shortly:
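Human lung fibroblast (MyoF system) cultures dosed with test chemical; alpha-SMA measured by ELISA 24 h after dosing, normalized to DMSO control. Cytotoxicity tracked in parallel cultures by SRB total-protein staining.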

Read-out in experiment [16]: Interleukin 2 (IL2), IL2 (gene 3558)
Description: BSK_BT_xIL2: BioMAP Diversity Plus: BT Assay for Interleukin 2 (IL2) Biomarker Activity (AID 2284245). The conditions noted are these: primary human B cells with PBMC. The method, boiled down: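 Human B cell plus PBMC co-culture, 24 h after chemical dosing; secreted IL-2 quantified by Luminex xMAP multiplex, fitted for signal gain against DMSO baseline.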

Read-out in experiment [17]: Basic fibroblast growth factor (bFGF), FGF2 (gene 2247)
The experiment is described as follows: BSK_MyoF_bFGF: BioMAP Diversity Plus: MyoF Assay for Basic fibroblast growth factor (bFGF) Biomarker Activity (AID 2284246). The conditions noted are these: primary human lung fibroblasts. The method, boiled down: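 Human lung fibroblast cultures were dosed and measured 24 h later in 96-well format. bFGF biomarker levels quantified by ELISA, with activity fitted in the positive direction against DMSO.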

Experiment [18] can be described thus: CCTE_Mundy_HCI_hNP1_CellTiter: CCTE's Cell Titer-Glo 2 Assay in human neuroprogenitor cells for Viability, Mundy Lab (AID 2284241; active = hit-call score of the fitted dose curve at least 0.9, where 1 is the maximum). The method, boiled down: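 Human neural progenitor cells (hNP1, WA09-derived) were plated on poly-L-ornithine/laminin and grown 40 to 44 hours at 37 °C, 5% CO2 before chemical addition. Twenty-four hours later, ATP was measured by CellTiter-Glo luminescence; loss of signal versus DMSO indicates reduced viability.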

Experiment [19] is described as follows: TAMU_HCS_1.5hr_SingleDonor1434_Cytotoxicity: Cytotoxicity Assessment using High-content Screening (HCS) Fluorescent Imaging for the Texas A&M University (TAMU) 1.5-hr Human Induced Pluripotent Stem Cell (iPSC)-derived Cardiotoxicity Assay (AID 2284234; active = hit-call score of the fitted dose curve at least 0.9, where 1 is the maximum). Put shortly:
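Human iPSC-derived cardiomyocytes dosed at 0.2, 1, 10, 100 uM final (0.5% DMSO) for 90 min at 37 C. Hoechst 33342-stained nuclei counted by 10x high-content imaging; POD is EC10, a 10% drop in total cell count versus DMSO.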

A short description of experiment [20]: TAMU_PeakParms_SingleDonor1434_QT: Texas A&M University (TAMU) 1.5-hr Human Induced Pluripotent Stem Cell (iPSC)-derived Cardiomyocytes Calcium (Ca+2) Flux Assay for Cardiotoxicity: QT (decay-rise ratio) (AID 2284235; active = hit-call score of the fitted dose curve at least 0.9, where 1 is the maximum). The method, boiled down: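 iPSC-derived cardiomyocytes (single donor 1434) dosed at 0.2, 1, 10, 100 uM final in 0.5% DMSO, 90 min at 37C. Ca2+ flux fluorescence decay/rise ratio; EC05 (5% increase versus DMSO) as POD, excluding beat-arrest and severe-notch data.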

Sequence of Tumor necrosis factor (Homo sapiens) (P01375 whole entry, looked up): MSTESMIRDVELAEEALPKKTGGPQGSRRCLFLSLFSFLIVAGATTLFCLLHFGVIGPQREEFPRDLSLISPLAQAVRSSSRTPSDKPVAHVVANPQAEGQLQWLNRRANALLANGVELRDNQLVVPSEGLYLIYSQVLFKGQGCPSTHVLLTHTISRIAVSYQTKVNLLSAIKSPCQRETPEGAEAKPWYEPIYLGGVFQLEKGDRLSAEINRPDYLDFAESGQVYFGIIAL

The term AC50 denotes the concentration giving half of the maximal activity seen. For the molecule `O=C(O)C(F)(F)C(F)(F)C(F)(F)C(F)(F)C(F)(F)C(F)(F)C(F)(F)F`, the result in experiment [1], in experiment [2], in experiment [3], in [4], in experiment [5] and in experiment [6] was inactive. Also, the outcome in [8], in experiment [9], in [10], in experiment [11], in [12] and in [13] was inactive. Further, the result in [14], in [15], in experiment [16] and in experiment [17] was inactive. In addition, the AC50 in [2] is 24 µM (active); in experiment [5] it was 5.95 µM (active); in experiment [7] it was 89.4 µM (active).

As to `ClC1C(Cl)C(Cl)C(Cl)C(Cl)C1Cl` (centres undefined), the AC50 is 30.5 µM (active) and 21.1 µM (active) in experiment [1]; 33.6 µM (active) in [2]; 30.5 µM (active) in experiment [5]; 16.3 µM (active) and 261 nM (active) in [6]; 25.5 µM (active) in experiment [10]; 30.3 µM (active) in experiment [11]. For the same molecule, the AC50 in experiment [14] was 20 µM (active); in experiment [15], 28.5 µM (active); in experiment [16], 31.9 µM (active). Also, the result in experiment [2], in experiment [3], in experiment [4], in [5], in experiment [7] and in experiment [10] was inactive. In addition, the result in [11], in experiment [14], in experiment [15], in experiment [16] and in experiment [17] was inactive.

On to `CCC(C)(C)C(=O)OC1=C(c2ccc(Cl)cc2Cl)C(=O)OC12CCCCC2`, for which the call in experiment [7], in [9], in experiment [12], in [18] and in experiment [13] was inactive.

Turning to `O=S1OCC2C(CO1)C1(Cl)C(Cl)=C(Cl)C2(Cl)C1(Cl)Cl` (centres undefined), the concentration at half-maximal activity (AC50) in experiment [7] was 18.7 µM (active); in [8] it was 25.2 µM (active); in experiment [9] it was 21.4 µM (active); in experiment [12], 19.4 µM (active); in experiment [18] it was 12 µM (active); in [13], 22.5 µM (active). Besides, the outcome in experiment [19] and in experiment [20] was inactive.

For `O=[N+]([O-])/N=C1\NCCN1Cc1ccc(Cl)nc1`, the result in experiment [7], in experiment [9], in experiment [12] and in experiment [18] was inactive.

For `CC1(C)C(C=C(Cl)Cl)C1C(=O)OC(C#N)c1ccc(F)c(Oc2ccccc2)c1` (centres undefined), the concentration at half-maximal activity (AC50) in [8] was 49.9 µM (active); in experiment [9] it was 63.1 µM (active); in experiment [12], 31.3 µM (active); in experiment [13] it was 49.9 µM (active). Besides, the result in [8], in experiment [9], in experiment [12] and in [18] was inactive.
